Out of some 5,500 compounds screened, about 2,000 (36%) were called active. Not shown: some 18% with an inconclusive outcome. Cut-off read from the data, not from the text of the source: active = normalized growth mostly below about 0.91 (no sharp cut-off); inconclusive = no clear call, values can overlap the other calls; inactive = mostly above about 0.92. This is one part of the list.
Assay: chemical genetic growth profiling, strain panel (AID 1159580);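 note: tested at 20 µM; growth read once vehicle control cultures reached saturation at 30 °C; 1 = growth at the plate median or of vehicle wells; lower values mean less growth of the strain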
Conditions: growth OD

Measured: normalized growth

Nc1ccc(S(=O)(=O)Nc2ncccn2)cc1
inactive: S. cerevisiae deletion strains, locus YJR066W, strain TOR1, stronger effect = lower value 0.92 | S. cerevisiae deletion strains, locus YJR075W, strain HOC1, stronger effect = lower value 0.992 | S. cerevisiae deletion strains, locus YKL009W, strain mrt4, stronger effect = lower value 1.01 | S. cerevisiae deletion strains, locus YKL068W, stronger effect = lower value 0.989 | S. cerevisiae deletion strains, locus YKL085W, strain MDH1 (second series), stronger effect = lower value 0.996 | S. cerevisiae deletion strains, locus YKL085W, strain MDH1, stronger effect = lower value 0.996 | S. cerevisiae deletion strains, locus YKL160W, strain elf1, stronger effect = lower value 1.01 | S. cerevisiae deletion strains, locus YKL190W, strain CNB1, stronger effect = lower value 0.989 | S. cerevisiae deletion strains, locus YKR001C, strain vps1, stronger effect = lower value 1 | S. cerevisiae deletion strains, locus YKR026C, strain gcn3, stronger effect = lower value 0.966 | S. cerevisiae deletion strains, locus YKR091W, strain srl3, stronger effect = lower value 0.978 | S. cerevisiae deletion strains, locus YLL001W, strain dnm1, stronger effect = lower value 0.977 | S. cerevisiae deletion strains, locus YLL026W, stronger effect = lower value 0.999 | S. cerevisiae deletion strains, locus YLL041C, strain sdh2, stronger effect = lower value 0.997 | S. cerevisiae deletion strains, locus YLR027C, strain aat2, stronger effect = lower value 0.983 | S. cerevisiae deletion strains, locus YLR039C, strain RIC1, stronger effect = lower value 0.999 | S. cerevisiae deletion strains, locus YLR058C, strain SHM2, stronger effect = lower value 0.976 | S. cerevisiae deletion strains, locus YLR102C, strain apc9, stronger effect = lower value 0.993 | S. cerevisiae deletion strains, locus YLR113W, strain HOG1, stronger effect = lower value 0.973 | S. cerevisiae deletion strains, locus YLR221C, strain rsa3, stronger effect = lower value 0.968 | S. cerevisiae deletion strains, locus YLR258W, strain gsy2, stronger effect = lower value 0.98 | S. cerevisiae deletion strains, locus YLR262C, strain YPT6 (second series), stronger effect = lower value 0.981 | S. cerevisiae deletion strains, locus YLR262C, strain YPT6, stronger effect = lower value 0.974 | S. cerevisiae deletion strains, locus YLR268W, strain sec22, stronger effect = lower value 1.05 | S. cerevisiae deletion strains, locus YLR320W, strain mms22, stronger effect = lower value 0.982 | S. cerevisiae deletion strains, locus YLR330W, strain CHS5, stronger effect = lower value 0.994 | S. cerevisiae deletion strains, locus YLR342W, strain FKS1 (second series), stronger effect = lower value 1.01 | S. cerevisiae deletion strains, locus YLR342W, strain FKS1, stronger effect = lower value 0.992 | S. cerevisiae deletion strains, locus YLR357W, strain rsc2, stronger effect = lower value 0.939 | S. cerevisiae deletion strains, locus YLR370C, strain arc18, stronger effect = lower value 0.982 | S. cerevisiae deletion strains, locus YLR384C, strain iki3, stronger effect = lower value 0.994 | S. cerevisiae deletion strains, locus YLR418C, strain cdc73, stronger effect = lower value 0.997 | S. cerevisiae deletion strains, locus YML016C, strain PPZ1, stronger effect = lower value 0.988 | S. cerevisiae deletion strains, locus YML032C, strain rad52, stronger effect = lower value 1.01 | S. cerevisiae deletion strains, locus YML120C, strain ndi1, stronger effect = lower value 0.969 | S. cerevisiae deletion strains, locus YML124C, strain tub3, stronger effect = lower value 1 | S. cerevisiae deletion strains, locus YMR058W, strain fet3, stronger effect = lower value 1.01 | S. cerevisiae deletion strains, locus YMR078C, strain ctf18, stronger effect = lower value 0.985 | S. cerevisiae deletion strains, locus YMR125W, strain sto1, stronger effect = lower value 0.955 | S. cerevisiae deletion strains, locus YMR129W, stronger effect = lower value 0.983 | S. cerevisiae deletion strains, locus YMR205C, strain PFK2, stronger effect = lower value 0.985 | S. cerevisiae deletion strains, locus YMR223W, strain ubp8, stronger effect = lower value 0.976 | S. cerevisiae deletion strains, locus YMR231W, strain pep5, stronger effect = lower value 0.979 | S. cerevisiae deletion strains, locus YMR307W, strain GAS1, stronger effect = lower value 1 | S. cerevisiae deletion strains, locus YNL067W, strain RPL9B, stronger effect = lower value 0.99 | S. cerevisiae deletion strains, locus YNL071W, strain lat1, stronger effect = lower value 0.969 | S. cerevisiae deletion strains, locus YNL153C, strain GIM3, stronger effect = lower value 0.987 | S. cerevisiae deletion strains, locus YNL183C, strain NPR1, stronger effect = lower value 0.942 | S. cerevisiae deletion strains, locus YNL209W, strain ssb2, stronger effect = lower value 0.967 | S. cerevisiae deletion strains, locus YNL233W, strain BNI4, stronger effect = lower value 0.994 | S. cerevisiae deletion strains, locus YNL248C, strain rpa49, stronger effect = lower value 0.974 | S. cerevisiae deletion strains, locus YNL250W, strain rad50, stronger effect = lower value 1 | S. cerevisiae deletion strains, locus YNL271C, strain bni1, stronger effect = lower value 0.998 | S. cerevisiae deletion strains, locus YNL298W, strain CLA4, stronger effect = lower value 1 | S. cerevisiae deletion strains, locus YNL307C, strain MCK1, stronger effect = lower value 1 | S. cerevisiae deletion strains, locus YNL322C, strain KRE1 (second series), stronger effect = lower value 0.959 | S. cerevisiae deletion strains, locus YNR049C, strain mso1, stronger effect = lower value 0.98 | S. cerevisiae deletion strains, locus YNR052C, strain pop2, stronger effect = lower value 0.995 | S. cerevisiae deletion strains, locus YOL006C, strain TOP1, stronger effect = lower value 0.968 | S. cerevisiae deletion strains, locus YOL012C, strain htz1 1.31 | S. cerevisiae deletion strains, locus YOL147C, strain pex11, stronger effect = lower value 1 | S. cerevisiae deletion strains, locus YOR001W, strain rrp6, stronger effect = lower value 0.948 | S. cerevisiae deletion strains, locus YOR061W, strain CKA2, stronger effect = lower value 0.968 | S. cerevisiae deletion strains, locus YOR069W, strain VPS5, stronger effect = lower value 1 | S. cerevisiae deletion strains, locus YOR070C, strain gyp1, stronger effect = lower value 0.991 | S. cerevisiae deletion strains, locus YOR080W, strain dia2, stronger effect = lower value 0.972 | S. cerevisiae deletion strains, locus YOR083W, strain WHI5, stronger effect = lower value 0.964 | S. cerevisiae deletion strains, locus YOR106W, strain vam3, stronger effect = lower value 0.981 | S. cerevisiae deletion strains, locus YOR136W, strain idh2, stronger effect = lower value 0.983 | S. cerevisiae deletion strains, locus YOR144C, strain elg1, stronger effect = lower value 0.996 | S. cerevisiae deletion strains, locus YOR184W, strain ser1, stronger effect = lower value 0.994 | S. cerevisiae deletion strains, locus YOR231W, strain MKK1, stronger effect = lower value 0.978 | S. cerevisiae deletion strains, locus YOR265W, strain rbl2, stronger effect = lower value 1.02 | S. cerevisiae deletion strains, locus YOR270C, strain vph1, stronger effect = lower value 0.919 | S. cerevisiae deletion strains, locus YOR290C, strain snf2, stronger effect = lower value 0.974 | S. cerevisiae deletion strains, locus YOR316C, strain cot1, stronger effect = lower value 0.984 | S. cerevisiae deletion strains, locus YPL051W, strain arl3, stronger effect = lower value 1.01 | S. cerevisiae deletion strains, locus YPL055C, strain LGE1, stronger effect = lower value 0.939 | S. cerevisiae deletion strains, locus YPL078C, strain atp4, stronger effect = lower value 0.992 | S. cerevisiae deletion strains, locus YPL106C, strain sse1, stronger effect = lower value 0.983 | S. cerevisiae deletion strains, locus YPL240C, strain hsp82, stronger effect = lower value 0.99 | S. cerevisiae deletion strains, locus YPL241C, strain CIN2, stronger effect = lower value 0.996 | S. cerevisiae deletion strains, locus YPL256C, strain CLN2, stronger effect = lower value 0.968 | S. cerevisiae deletion strains, locus YPR119W, strain clb2, stronger effect = lower value 0.983 | S. cerevisiae deletion strains, locus YPR141C, strain kar3, stronger effect = lower value 0.983 | S. cerevisiae deletion strains, locus YPR163C, strain tif3, stronger effect = lower value 1 | S. cerevisiae deletion strains, locus YPR167C, strain met16, stronger effect = lower value 0.989 | S. cerevisiae deletion strains, strain wtn01, stronger effect = lower value 1.01 | S. cerevisiae strains, strain wild type, stronger effect = lower value 0.988
